GCN5L2 inh – inhibitors of human GCN5L2 histone acetyltransferase | GCN5L2 HAT assay, ThioGlo1 CoA-SH fluorescence | Potency, µM (doses to about 58.9 µM), most hits filed as inhibitors | actives 0.21% (n = 390,000) | AID 504327
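Free CoA generated was detected with ThioGlo1 (50uM) fluorescence at Ex340nm/Em540nm, read immediately and after 20 min at room temperature. Enzyme, 20 nM in HEPES pH 7.5 buffer, saw compounds 15 min before adding 75uM H3(1-25) peptide and 70uM acetyl-CoA.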
L3MBTL1 inh – blocks human L3MBTL1. Q9Y468. AlphaScreen L3MBTL1–H3K9me1 peptide binding. Potency, µM (series often up to 57.1 µM), hits mostly inhibitors. actives 0.66% (n = 230,000). AID 485360; further: nearly all actives have a fitted effect of over 60% in size
Target sequence (Q9Y468 whole entry, looked up): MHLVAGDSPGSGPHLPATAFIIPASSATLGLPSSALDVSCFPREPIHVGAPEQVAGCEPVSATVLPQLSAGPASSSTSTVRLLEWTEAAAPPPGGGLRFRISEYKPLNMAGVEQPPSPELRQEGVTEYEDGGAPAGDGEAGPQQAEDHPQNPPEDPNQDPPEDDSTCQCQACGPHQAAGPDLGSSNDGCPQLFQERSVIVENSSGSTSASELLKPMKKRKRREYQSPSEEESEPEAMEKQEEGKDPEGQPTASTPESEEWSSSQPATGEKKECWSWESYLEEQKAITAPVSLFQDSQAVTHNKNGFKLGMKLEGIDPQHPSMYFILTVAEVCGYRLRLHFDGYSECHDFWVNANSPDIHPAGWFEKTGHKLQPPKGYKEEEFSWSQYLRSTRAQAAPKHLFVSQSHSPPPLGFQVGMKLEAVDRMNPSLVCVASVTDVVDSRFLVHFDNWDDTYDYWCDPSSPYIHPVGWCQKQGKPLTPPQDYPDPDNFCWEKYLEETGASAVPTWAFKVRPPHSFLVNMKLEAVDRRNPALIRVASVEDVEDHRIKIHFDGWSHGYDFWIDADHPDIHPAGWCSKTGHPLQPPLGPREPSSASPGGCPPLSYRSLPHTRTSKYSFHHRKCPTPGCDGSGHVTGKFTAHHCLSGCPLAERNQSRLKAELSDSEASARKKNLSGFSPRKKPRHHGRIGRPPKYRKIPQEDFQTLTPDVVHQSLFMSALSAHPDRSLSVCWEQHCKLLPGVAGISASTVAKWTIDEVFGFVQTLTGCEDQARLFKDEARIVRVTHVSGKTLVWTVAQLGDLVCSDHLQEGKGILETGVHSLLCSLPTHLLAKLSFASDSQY
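L3MBTL1 (50 nM) pre-complexed 30 min with biotinylated H3(1-15)K9me1 peptide (75 nM), then compounds added for 30 min at room temperature; AlphaScreen streptavidin donor/nickel chelate acceptor beads (10 ug/mL final) read after 30 min dark incubation.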
RECQ1 inh-1 – inhibitors of human RECQ1 DNA helicase; Potency, µM (top dose mostly 57.3 µM), actives largely listed as inhibitors; RECQ1 DNA unwinding, red fluorescence kinetic read; actives 0.54% (n = 240,000); P46063; further: nearly all actives have a fitted effect of over 30% in size
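RECQ1T1 50 nM; forked duplex (20 bp + 30-nt ss tails) 200 nM, ATP 2 mM final; pH 8.0, 2 mM MgCl2, 2.5 ug/ml poly(dI-dC); 15 min compound preincubation; discontinuous kinetic read over 2 h at RT.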
APE1 inh – APE1 (human) endonuclease inhibition. recombinant APE1, TAMRA/BHQ-2 abasic DNA cleavage fluorescence. P27695. actives 0.35% (n = 350,000). Potency, µM (doses to about 65.8 µM), hits mostly inhibitors; further: nearly all actives have a fitted effect of over 55% in size
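APE1 at 0.75 nM preincubated 15 min at room temperature with compound. Reaction then started with 50 nM double-stranded THF-abasic substrate labelled with TAMRA/BHQ-2, and 525/598 nm fluorescence read kinetically. Activity taken as third-minus-first read difference, normalized to DMSO and NSC13755 controls.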
BLM inh – inhibitors of human Bloom syndrome helicase BLM; P54132; recombinant BLM DNA unwinding, fluorescence dequenching; actives 0.2% (n = 350,000); Potency, µM (series often up to 56.1 µM), hits mostly inhibitors; AID 2528; further: nearly all actives have a fitted effect of over 35% in size
JMJD2E inh – blocks human JMJD2E demethylase activity. B2RXH2. JMJD2E catalytic domain, FDH-coupled NADH fluorescence (FDH is formaldehyde dehydrogenase). Potency, µM (highest dose often 57.1 µM), hits mostly inhibitors. actives 1.6% (n = 230,000). AID 2147; active means well fitted inhibition curve with a large enough effect, not every such curve was filed as active; inconclusive means small, poorly fitted or top-dose-only effect, or another doubt; inactive means no such curve, though single readings can be large or run the other way; further: nearly all actives have a fitted effect of over 50% in size
RECQ1 inh conf – confirmation of human RECQ1 helicase inhibitors; actives 28% (n = 610); shares compounds with RECQ1 inh-1; Potency, µM (highest dose often 229 µM), hits mostly inhibitors; RECQ1 helicase DNA unwinding, fluorescence; further: nearly all actives have a fitted effect of over 45% in size
ADP FP counter – displaces ADP in a fluorescence polarization counter-screen for RECQ1 hits; shares compounds with RECQ1 inh-1; ADP fluorescence polarization displacement counterscreen; Potency, µM (doses to about 228 µM), hits mostly inhibitors; actives 27% (n = 530); AID 2711; further: nearly all actives have a fitted effect of over 45% in size
RECQ1 inh-2 – blocks human RECQ1 DNA unwinding. actives 15% (n = 1,100). Potency, µM (titrated, usually from 119 µM), actives largely listed as inhibitors. recombinant RECQ1 DNA unwinding, red fluorescence. shares compounds with RECQ1 inh-1. AID 504841; further: nearly all actives have a fitted effect of over 50% in size
Hits are given with their value; i = inactive; ? = inconclusive; nt = not tested or not shown; ! = not active in a repeat; [ ] = another dose, or the depositor's remark. This is one part of a sample in which hits are shown more often than they occur. Unless noted, the call rests on the fitted dose curve; in most records, active means well fitted curve in the direction sought with a large enough effect; inconclusive means small, poorly fitted or top-dose-only effect, or another doubt; inactive means no such curve, though single readings can be large; an effect the other way counts as inactive or inconclusive.

SMILES	GCN5L2 inh	L3MBTL1 inh	RECQ1 inh-1	APE1 inh	BLM inh	JMJD2E inh	RECQ1 inh-2	others
CCOc1cc(C2NC(=O)c3c(sc4c3CCN(C)C4)N2)ccc1OC(=O)c1ccccc1Cl (centres undefined)	i	nt	nt	nt	i	nt	nt
COc1ccc(C2=Nn3c(nnc3-c3ccccc3C)SC2)cc1	nt	nt	i	i	i	nt	nt
CCCN1C(=O)S/C(=C\c2ccc(N3CCOCC3)o2)C1=O	i	nt	i	i	i	?	nt
Cc1csc(N/N=C/c2ccc(O)c([N+](=O)[O-])c2)n1	i[0.501 µM]	nt	14.1µM	?	?	i	nt	RECQ1 inh conf=i;ADP FP counter=?
COC(=O)CN1C(=O)S/C(=C/c2ccc(N3CCCCC3)o2)C1=O	i	i	i	i	i	?	nt
Cn1c(=O)c(/C=C/c2ccc(F)cc2)nc2ccccc21	i	i	i	i	i	?	nt
Cc1cc(-c2ccc(C)c(S(=O)(=O)N3CCCC(C)C3)c2)on1 (centres undefined)	i	nt	nt	nt	i	nt	nt
COc1ccc(C2CC(=O)c3c([nH]c(C(=O)OCc4ccccc4)c3C)C2)cc1 (centres undefined)	i	nt	nt	nt	i	nt	nt
Cn1c(Cn2nnc3ccccc32)nnc1SCC(=O)N1c2ccccc2Sc2ccccc21	i	i	i	?	i	i	nt	RECQ1 inh conf=i;ADP FP counter=i
CCCCNC(=O)c1onc(CSc2cccc3ccccc23)c1C(=O)O	i	i	i	i	i	i	nt	RECQ1 inh conf=?;ADP FP counter=i
O=C(NCCCCC(NC(=O)c1ccc([N+](=O)[O-])cc1)C(=O)O)c1ccc([N+](=O)[O-])cc1 (centres undefined)	i	nt	i	i	i	i	nt	RECQ1 inh conf=i;ADP FP counter=i
CCOc1ccccc1CNC(=O)c1ccc2c(c1)nc1n2CCCCC1	i	nt	nt	nt	i	nt	nt
O=C(NCC1CCCO1)c1onc(CSc2cccc3ccccc23)c1C(=O)O (centres undefined)	i	i	i	i	i	i	nt	RECQ1 inh conf=i;ADP FP counter=i
N=C(N)c1ccccc1	i	nt	14.1µM!	i	i	i	nt	RECQ1 inh conf=i;ADP FP counter=i
S=C(Nc1ccc(Cl)c(Cl)c1)NC1CCCCC1	i	i	i	i	i	i	nt
Cc1nc(C(=O)Nc2cc(Cl)ccc2Cl)nn1-c1cc(OC(C)C)c(Cl)cc1Cl	i	i	i	i	i	i	nt
CN(C)C(=O)Nc1ccc(Oc2ccc(Cl)cc2)cc1	i	nt	i	?	i	nt	nt
COc1ccccc1-n1c2nc3ccccc3nc2c2c(=O)n(-c3cc(C)cc(C)c3)cnc21	i	i	i	i	i	i	nt
O=c1cc(-c2ccc(O)cc2)oc2cc(O[C@H]3OC(CO)C(O)C(O)C3O)cc(O)c12 (some centres undefined)	i	nt	i	i	i	i	nt
Clc1ccccc1N1CCN(c2ncnc3nc[nH]c23)CC1	i	i	28µM	i	i	i	?
O=c1cc(-c2ccccc2)nc2nc(-c3ccco3)[nH]n12	i	i	25µM	i	i	?	i
Cc1cc(C)c2c(c1)/C(=N/Nc1ccc(S(N)(=O)=O)cc1[N+](=O)[O-])CCC2	i	i	i	i	i	i	nt
Cc1ccc(C)n1-c1ccc(N2CCOCC2)nc1	i	i	?	i	i	?	i
CN(C)c1ccc(-c2nc(Nc3ccncc3)c3ccccc3n2)cc1	?	nt	?	i	i	?	?
O=C(Nc1ccc(NC(=O)c2cccs2)cc1)c1ccc(Br)o1	i	nt	?	?	i	i	?
SMILES	GCN5L2 inh	L3MBTL1 inh	RECQ1 inh-1	APE1 inh	BLM inh	JMJD2E inh	RECQ1 inh-2	others
Oc1ccc(/C=N/N(c2ccccc2)c2ccccc2)cc1O	?	nt	nt	i	i	nt	nt
O=C1NC(=S)S/C1=C\c1ccc(SCc2ccco2)o1	14µM	3.5µM	5µM	1.8µM	?	?	nt	RECQ1 inh conf=40µM
c1ccc2c(c1)CCN(C1=Nc3cccc4cccc1c34)C2	i	?	12.6µM	?	i	?	i	RECQ1 inh conf=i
CSc1nnc(-c2ccccc2)c(-c2ccccc2)n1	i	i	i	i	i	i	nt
CC(=O)OCC1=C(C(=O)O)N2C(=O)C(NC(=O)Cc3ccccc3)C2SC1 (centres undefined)	i	nt	nt	nt	i	nt	nt
CCc1ccc(NC(=O)COC(=O)c2ccc(Cl)c(S(=O)(=O)N3CCCCCC3)c2)cc1	i	i	?	i	i	i	?
O=C1C2=CC[C@H]3C(=O)N(Cc4ccc5c(c4)OCO5)C(=O)[C@@H]3[C@@H]2[C@H](O)[C@@H]2O[C@H]12	nt	nt	i[11.5 µM]	i[12.4 µM]	i[12.4 µM]	nt	nt
Cc1ccc(Nc2ccc(N)cc2S(=O)(=O)O)cc1	i	?	?	?	i	?	i
Cc1ccc(-n2cccc2C(=O)NS(=O)(=O)c2ccc(C)cc2)cc1	i	i	?	i	i	i	?
COc1ccc(CCN2CCC[C@H](CN3CCc4cc(OC)c(OC)cc4CC3=O)C2)cc1OC	i	nt	i	i	i	nt	nt
Cc1cc(C)cc(NC(=O)CCCn2c3ccccc3c(=O)c3ccccc32)c1	i	nt	nt	nt	i	nt	nt
c1ccc(Cc2nnc3sc(-c4ccco4)nn23)cc1	i	i	?	i	i	i	?
CC1=C(C(=O)Nc2ccc(C)cc2C)C(c2ccc(C(C)C)cc2)n2nc(C(F)(F)F)nc2N1 (centres undefined)	i	nt	nt	nt	i	nt	nt
O=C(O)CCCC(=O)N1CCc2cc(S(=O)(=O)N3CCc4ccccc43)ccc21	i	nt	i	i	i	i	nt	RECQ1 inh conf=i;ADP FP counter=i
CC(=O)C(C(C)=O)C1(O)C(=O)c2ccccc2C1=O	i	?	?	?	?	i	i
Cc1ccc(CNS(=O)(=O)c2ccc3c(c2)CCN3C(=O)CCCC(=O)O)cc1	i	nt	i	i	i	i	nt	RECQ1 inh conf=i;ADP FP counter=i
O=C(Nc1cccc(NC(=O)c2cccs2)c1)c1ccc(Br)o1	i	nt	nt	i	i	nt	nt
CC(C)C[C@H](NC(=O)c1nc[nH]c1C(=O)NCCCCCNC(=O)OC(C)(C)C)C(=O)OCc1ccccc1	i	i	?	?	i	i	i

Screening data as filed in PubChem.
